The target of assay [1] is Agonist Androgen Response Element (ARE), AR (gene 367) (UniProt P10275). The experiment in a line: OT_AR_ARELUC_AG_1440: Odyssey Thera (OT) 24-hour CHO-K1 Luciferase Assay for Agonist Androgen Response Element (ARE) (AID 2283379). The essentials:
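Readout: luciferase bioluminescence from CHO-K1 ARE-luc cells, measured 24 h post-dosing; agonism = increased mean luminescence vs DMSO controls, fitted in positive direction.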

Assay [2] concerns the target Estrogen receptor beta (Homo sapiens) (UniProt Q92731). Briefly: OT_ER_ERbERb_1440: Odyssey Thera (OT) 24-hour HEK293T Protein-Complementation Assay for Estrogen Receptor-beta/-beta Homodimer (AID 2283380).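 Note: fluorescence gain from ER beta LBD homodimer complementation read by laser scanning cytometry; scored as signal increase over DMSO baseline for both agonists and antagonists.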 The essentials:
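Fluorescence increase, nuclear for agonists or whole-cell for antagonists, relative to DMSO vehicle, quantified by laser scanning cytometer after fixation and Draq5 staining. Readout from 24 h treatment of HEK293T cells carrying complementation-paired ER beta LBD (aa 310-547).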

For assay [3], the target named is Estrogen receptor (Homo sapiens) (UniProt P03372). Briefly: OT_ERa_GFPERaERE_0480: Odyssey Thera (OT) 8-hour HeLa Transcription Induction Assay for Estrogen Receptor (AID 2283381; active = hit-call score of the fitted dose curve at least 0.9, where 1 is the maximum; inactive = score below 0.9). The essentials:
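An 8 h HeLa transcription-induction format with a GFP reporter under ERE control, read by fluorescence microscopy; single endpoint fitted positively with DMSO as baseline.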

The target is the same in assay [4]. Briefly: OT_ERa_GFPERaERE_0120: Odyssey Thera (OT) 2-hour HeLa Transcription Induction Assay for Estrogen Receptor (AID 2283382). The essentials:
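Two-hour compound treatment of HeLa cells preceded microscopy imaging of an inducible fluorescent reporter. Image-based quantification gave one endpoint, analysed for signal increase relative to DMSO controls.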

The target of assay [5] is Peroxisome proliferator-activated receptor gamma (Homo sapiens) (UniProt P37231). Briefly: OT_PPARg_PPARgSRC1_0480: Odyssey Thera (OT) 8-hour Protein-Complementation Assay for Peroxisome Proliferator-activated Receptor Gamma / SRC-1 Co-activator (AID 2283387).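 Note: nuclear to cytoplasmic split Venus YFP fluorescence ratio reporting PPARg SRC-1 interaction.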 The essentials: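 Protein-fragment complementation in HEK293T: Venus YFP halves (residues 1-158, 159-239, mutated to IFP1/IFP2) fused to PPARg/SRC-1. 8 h exposure; N/C ratio at 488 nm; DMSO negative control.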

Assay [6] addresses Retinoic acid receptor RXR-alpha (Homo sapiens) (UniProt P19793). Briefly: OT_NURR1_NURR1RXRa_0480: Odyssey Thera (OT) 8-hour HEK293T Protein Complementation Assay for Nurr1/retinoid X receptor (RXR) (AID 2283385). The essentials:
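Gain in fluorescent complementation signal over DMSO, measured 8 hours after chemical dosing of human kidney HEK293T cells, indicated enhanced Nurr1–RXRα association.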

For assay [7] the target is unchanged. The experiment in a line: OT_NURR1_NURR1RXRa_1440: Odyssey Thera (OT) 24-hour HEK293T Protein Complementation Assay for Nurr1/retinoid X receptor (RXR) (AID 2283386). In a few lines:
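Cell-based binding reporter: HEK293T cells, 24 h exposure, fluorescence-detected fragment complementation, DMSO as baseline.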

Assay [8] has as its target Bile acid receptor (Homo sapiens) (UniProt Q96RI1). Briefly: OT_FXR_FXRSRC1_1440: Odyssey Thera (OT) 24-hour HEK293T Protein-Complementation Assay for Farnesoid X receptor/SRC-1 Co-activator (AID 2283384). In a few lines:
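Single endpoint, analysed for increased fluorescence against DMSO controls. HEK293T cells carrying FXR and SRC-1 linked to complementary reporter halves were exposed to chemicals for 24 h before reading.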

The target is the same in assay [9]. The experiment in a line: OT_FXR_FXRSRC1_0480: Odyssey Thera (OT) 8-hour HEK293T Protein-Complementation Assay for Farnesoid X receptor/SRC-1 Co-activator (AID 2283383). The essentials: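 Readings were taken 8 h after dosing HEK293T cells in a split-reporter complementation format pairing FXR with SRC-1. Increased fluorescence relative to DMSO-treated wells defined activity.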

Assay [10] has as its target mouse Estrogen Receptor alpha (Era), Esr1 (gene 13982) (UniProt P19785). The experiment in a line: NVS_NR_mERa: NovaScreen (NVS) Nuclear Receptor Binding Assay for mouse Estrogen Receptor alpha (Era) (AID 2283378).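 Note: hit means loss of bound radioligand signal relative to DMSO.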 In a few lines: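 Cell-free radioligand competitive displacement binding, read by filter-based scintillation counting 18 h after dosing. Primary screen run in duplicate at 25 uM, actives retested in concentration series; loss of signal versus DMSO.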

As usually defined, the AC50 is the concentration giving half of the maximal activity seen.

Each structure is given as a SMILES string. Inconclusive results are not listed. Activity calls are given as the source filed them. Rule for the calls, unless noted: active = hit-call score of the fitted dose curve at least 0.9, where 1 is the maximum; inconclusive = response in the unintended direction; inactive = score below 0.9.

Chain of Estrogen receptor (Homo sapiens) (P03372 whole entry, looked up): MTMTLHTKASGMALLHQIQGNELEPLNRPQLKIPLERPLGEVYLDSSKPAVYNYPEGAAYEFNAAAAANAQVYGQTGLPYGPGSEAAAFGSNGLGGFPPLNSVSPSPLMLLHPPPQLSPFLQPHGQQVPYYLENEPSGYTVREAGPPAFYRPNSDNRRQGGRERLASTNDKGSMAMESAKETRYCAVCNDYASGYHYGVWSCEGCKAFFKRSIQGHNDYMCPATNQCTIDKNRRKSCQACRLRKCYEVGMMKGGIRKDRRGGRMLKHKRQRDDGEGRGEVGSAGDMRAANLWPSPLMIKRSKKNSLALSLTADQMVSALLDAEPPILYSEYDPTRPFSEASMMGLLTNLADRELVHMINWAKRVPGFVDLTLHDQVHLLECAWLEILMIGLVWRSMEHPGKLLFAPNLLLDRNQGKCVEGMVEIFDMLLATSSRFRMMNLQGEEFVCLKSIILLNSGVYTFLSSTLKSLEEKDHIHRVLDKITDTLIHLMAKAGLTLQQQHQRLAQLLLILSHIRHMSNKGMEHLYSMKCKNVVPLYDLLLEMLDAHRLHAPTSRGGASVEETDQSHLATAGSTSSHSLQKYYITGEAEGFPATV
Chain of Agonist Androgen Response Element (ARE), AR (gene 367) (P10275 whole entry, looked up): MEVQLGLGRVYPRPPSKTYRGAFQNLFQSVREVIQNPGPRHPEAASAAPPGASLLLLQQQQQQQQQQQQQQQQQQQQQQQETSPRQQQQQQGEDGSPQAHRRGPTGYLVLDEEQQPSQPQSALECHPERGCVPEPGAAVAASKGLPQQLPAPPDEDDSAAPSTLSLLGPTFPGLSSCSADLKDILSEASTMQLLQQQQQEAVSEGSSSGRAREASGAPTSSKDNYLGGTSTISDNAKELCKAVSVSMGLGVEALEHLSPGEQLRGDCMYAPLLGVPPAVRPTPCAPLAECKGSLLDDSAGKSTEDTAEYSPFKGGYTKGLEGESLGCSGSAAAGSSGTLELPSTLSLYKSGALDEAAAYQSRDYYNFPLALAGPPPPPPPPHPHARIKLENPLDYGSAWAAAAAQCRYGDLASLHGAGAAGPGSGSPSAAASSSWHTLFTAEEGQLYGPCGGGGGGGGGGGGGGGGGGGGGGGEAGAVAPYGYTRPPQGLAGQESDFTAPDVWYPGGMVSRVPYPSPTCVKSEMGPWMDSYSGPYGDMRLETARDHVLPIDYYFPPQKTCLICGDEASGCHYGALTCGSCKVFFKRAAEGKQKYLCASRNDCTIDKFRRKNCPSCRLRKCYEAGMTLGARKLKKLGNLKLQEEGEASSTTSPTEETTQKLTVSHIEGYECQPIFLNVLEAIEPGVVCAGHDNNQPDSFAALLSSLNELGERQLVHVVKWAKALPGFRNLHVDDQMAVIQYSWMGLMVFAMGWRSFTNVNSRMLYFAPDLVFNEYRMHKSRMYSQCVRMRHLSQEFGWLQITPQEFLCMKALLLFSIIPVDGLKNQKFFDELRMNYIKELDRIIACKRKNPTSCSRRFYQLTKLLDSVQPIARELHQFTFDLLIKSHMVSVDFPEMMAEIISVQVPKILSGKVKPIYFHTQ
Chain of Estrogen receptor beta (Homo sapiens) (Q92731 whole entry, looked up, the tested form may be a part): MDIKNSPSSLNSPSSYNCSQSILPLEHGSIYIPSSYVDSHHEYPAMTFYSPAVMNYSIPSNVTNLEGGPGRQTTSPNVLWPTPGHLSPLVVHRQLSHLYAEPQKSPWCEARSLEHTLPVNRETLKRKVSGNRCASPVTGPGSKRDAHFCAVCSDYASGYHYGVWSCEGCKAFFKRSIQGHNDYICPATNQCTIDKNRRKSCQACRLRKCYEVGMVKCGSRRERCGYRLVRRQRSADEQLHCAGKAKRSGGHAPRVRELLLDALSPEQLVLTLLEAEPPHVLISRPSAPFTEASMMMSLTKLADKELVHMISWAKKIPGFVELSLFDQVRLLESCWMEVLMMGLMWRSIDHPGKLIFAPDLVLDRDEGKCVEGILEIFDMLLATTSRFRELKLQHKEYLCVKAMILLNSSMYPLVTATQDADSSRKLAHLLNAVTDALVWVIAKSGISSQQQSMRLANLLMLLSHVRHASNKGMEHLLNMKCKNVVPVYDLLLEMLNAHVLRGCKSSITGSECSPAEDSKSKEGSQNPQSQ
Chain of Bile acid receptor (Homo sapiens) (Q96RI1 whole entry, looked up): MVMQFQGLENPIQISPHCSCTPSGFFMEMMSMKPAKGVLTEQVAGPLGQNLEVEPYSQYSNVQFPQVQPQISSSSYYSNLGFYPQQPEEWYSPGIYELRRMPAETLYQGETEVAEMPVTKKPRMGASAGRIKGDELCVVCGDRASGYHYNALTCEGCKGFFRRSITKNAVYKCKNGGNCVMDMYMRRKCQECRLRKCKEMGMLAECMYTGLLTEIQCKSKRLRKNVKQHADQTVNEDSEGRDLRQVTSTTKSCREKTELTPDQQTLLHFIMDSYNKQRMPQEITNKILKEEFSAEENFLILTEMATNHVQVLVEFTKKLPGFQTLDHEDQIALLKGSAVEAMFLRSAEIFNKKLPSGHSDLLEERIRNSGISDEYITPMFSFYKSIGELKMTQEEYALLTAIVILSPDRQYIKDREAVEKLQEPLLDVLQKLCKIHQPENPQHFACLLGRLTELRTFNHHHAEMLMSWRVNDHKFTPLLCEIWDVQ
Chain of Retinoic acid receptor RXR-alpha (Homo sapiens) (P19793 whole entry, looked up): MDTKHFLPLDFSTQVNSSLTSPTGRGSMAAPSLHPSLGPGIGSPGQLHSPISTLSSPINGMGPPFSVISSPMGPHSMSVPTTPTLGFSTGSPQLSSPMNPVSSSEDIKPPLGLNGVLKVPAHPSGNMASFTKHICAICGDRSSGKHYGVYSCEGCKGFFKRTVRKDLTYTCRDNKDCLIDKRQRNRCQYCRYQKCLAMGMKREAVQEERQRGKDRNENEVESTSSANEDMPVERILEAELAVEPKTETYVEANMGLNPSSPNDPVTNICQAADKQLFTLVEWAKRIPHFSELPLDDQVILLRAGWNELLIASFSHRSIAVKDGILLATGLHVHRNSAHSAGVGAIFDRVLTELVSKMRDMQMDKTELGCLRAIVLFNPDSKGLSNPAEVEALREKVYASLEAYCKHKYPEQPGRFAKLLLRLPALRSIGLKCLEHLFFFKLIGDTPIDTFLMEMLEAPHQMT
Chain of Peroxisome proliferator-activated receptor gamma (Homo sapiens) (P37231 whole entry, looked up, the tested form may be a part): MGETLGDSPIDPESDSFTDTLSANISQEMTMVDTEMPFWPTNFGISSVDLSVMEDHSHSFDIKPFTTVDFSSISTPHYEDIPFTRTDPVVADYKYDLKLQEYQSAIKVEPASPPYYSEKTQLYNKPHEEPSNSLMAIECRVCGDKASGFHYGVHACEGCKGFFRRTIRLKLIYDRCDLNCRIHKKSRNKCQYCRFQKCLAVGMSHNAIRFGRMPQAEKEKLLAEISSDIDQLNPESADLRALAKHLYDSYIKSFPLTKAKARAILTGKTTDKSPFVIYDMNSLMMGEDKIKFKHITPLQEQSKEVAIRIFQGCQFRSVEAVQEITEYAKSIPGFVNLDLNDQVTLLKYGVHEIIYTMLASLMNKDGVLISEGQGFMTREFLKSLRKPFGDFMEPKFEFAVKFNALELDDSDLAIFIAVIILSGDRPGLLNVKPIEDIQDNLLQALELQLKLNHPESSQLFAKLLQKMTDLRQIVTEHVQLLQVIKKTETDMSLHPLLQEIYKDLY
Chain of mouse Estrogen Receptor alpha (Era), Esr1 (gene 13982) (P19785 whole entry, looked up): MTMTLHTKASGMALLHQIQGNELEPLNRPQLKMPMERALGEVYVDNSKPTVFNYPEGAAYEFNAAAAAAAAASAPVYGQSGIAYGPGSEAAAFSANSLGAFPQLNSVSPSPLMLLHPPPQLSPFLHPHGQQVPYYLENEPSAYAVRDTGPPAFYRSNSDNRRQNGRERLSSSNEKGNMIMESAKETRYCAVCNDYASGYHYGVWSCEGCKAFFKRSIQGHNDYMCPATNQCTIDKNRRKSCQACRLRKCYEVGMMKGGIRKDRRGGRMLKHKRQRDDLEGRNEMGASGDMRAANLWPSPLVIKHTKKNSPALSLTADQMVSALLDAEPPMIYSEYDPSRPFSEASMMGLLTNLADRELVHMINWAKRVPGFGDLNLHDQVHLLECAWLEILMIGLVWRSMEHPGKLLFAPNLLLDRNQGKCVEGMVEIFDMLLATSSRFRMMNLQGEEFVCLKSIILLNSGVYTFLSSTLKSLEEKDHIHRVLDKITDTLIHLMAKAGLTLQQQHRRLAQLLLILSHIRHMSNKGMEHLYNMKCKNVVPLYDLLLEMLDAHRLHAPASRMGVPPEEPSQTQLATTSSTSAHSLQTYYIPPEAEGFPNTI

For `CCCc1ccc(OC)cc1`, the outcome in assay [1], in assay [2], in assay [3], in assay [4] and in [5] was inactive.
On to `Oc1ccc(Cl)cc1Cc1cc(Cl)ccc1O`, for which the compound was classed as inactive in assay [1], in assay [3], in [4] and in assay [5]. In addition, the AC50 was 11.9 µM (active) in [2], 11.7 µM (active) in [6] and 11.2 µM (active) in [7].
For `Cc1ccc(C(C)c2ccc(C)c(C)c2)cc1C`, the outcome in [2], in assay [3] and in [4] was inactive. The AC50 in assay [6] was 83.5 µM (active); in assay [7], 76.4 µM (active).
Take `NC(=O)N=NC(N)=O`: the result in assay [2], in [3], in [8] and in assay [5] was inactive. In assay [4], the concentration at half-maximal activity (AC50) was 12.1 µM (active).
For `CNC(=S)NN`, the compound was called inactive in assay [2], in assay [3], in [4], in assay [7] and in assay [5]. Further, the AC50 in assay [6] is 50 µM (active).
Consider `CCOC(=O)CC`, for which the outcome in assay [2], in assay [3], in assay [4], in assay [9], in assay [8] and in assay [7] was inactive. For the same compound, the outcome in assay [5] was inactive.
On to `CC(C)(C)c1ccc(N)cc1`, for which the outcome in assay [2], in [3], in [4], in assay [6], in [7] and in assay [5] was inactive.
`O=c1cc(-c2ccccc2)oc2ccccc12`: the outcome in [1], in assay [3], in assay [4], in assay [6], in [7] and in assay [5] was inactive. Further, in [2], the AC50 is 49.2 µM (active).
On to `CCCCC/C=C\CCC=O`, for which the AC50 in assay [1] is 1.31 µM (active). The compound was called inactive in assay [3], in assay [4], in [6], in [7] and in [5].
For `CCCCCCCC[N+](C)(CCCCCCCC)CCCCCCCC`, the AC50 is 0.338 µM (active) in assay [10] and 12.4 µM (active) in [4]. The outcome in assay [2], in assay [3] and in assay [5] was inactive.
Consider `O=C(C=Cc1ccccc1)OCc1ccccc1`, for which the call in [2], in assay [3], in [4], in assay [6] and in assay [5] was inactive.
For the compound `C1=Cc2ccccc2C1`, the call in assay [3], in [4], in [7] and in [5] was inactive.
On to `CC1=NN(c2cc(S(=O)(=O)O)ccc2Cl)C(=O)C1N=Nc1ccccc1` (centres undefined), for which the result in assay [2], in [3], in assay [4] and in [5] was inactive.
Consider `Cc1ccc(C(C)(C)C)cc1`, for which the result in assay [3], in assay [4], in [6], in assay [7] and in assay [5] was inactive.
Consider `CC1=CC[C@H]2C[C@@H]1C2(C)C`, for which the call in assay [2], in [7] and in assay [5] was inactive. In addition, the results for the AC50 in assay [3] and in assay [4] were 93.4 µM (active) and 93.6 µM (active), respectively.
As for `c1c[nH]cn1`, the compound was classed as inactive in [2], in assay [3], in [4] and in assay [5].
Take `CC(CC=O)CCCC(C)(C)O` (centres undefined): the compound was called inactive in assay [3], in assay [4], in assay [6], in assay [7] and in [5].
For the compound `CCCCCCC1(C)CCC(=O)O1` (centres undefined), the call in [3], in assay [4] and in assay [5] was inactive.
As for `Cc1ccc(N/N=c2\c(=O)cc/c(=N/Nc3ccc(S(=O)(=O)O)cc3)c2=O)c(C)c1`, the compound was called inactive in [2], in [3], in assay [4] and in [5].
Take `CCN(CCC#N)c1ccc(N=Nc2c(Cl)cc([N+](=O)[O-])cc2Cl)cc1`: the compound was called inactive in [3], in [4], in assay [8] and in assay [5]. The AC50 in [9] was 29 µM (active); in assay [6], 67.7 µM (active); in [7], 50 µM (active).
In the case of `O=C1CCCC1`, the outcome in assay [2], in [4], in [7] and in [5] was inactive. Besides, in [3], the AC50 was 48.4 µM (active).
As to `O=C(c1ccccc1)C1CCC1`, the call in [2], in [3], in assay [4], in [6] and in [5] was inactive.
On to `c1ccc2c(c1)ccc1cc3c(ccc4ccccc43)cc12`, for which the outcome in assay [3], in assay [4], in [9], in assay [8] and in assay [7] was inactive.
With `C=C1C2CCC(C2)C1(C)C` (centres undefined), the compound was classed as inactive in [2], in [3], in [4] and in assay [5].
In the case of `CCCCOCCOC(=O)COc1nc(Cl)c(Cl)cc1Cl`, the call in assay [3], in assay [4], in assay [9], in [8], in assay [7] and in [5] was inactive.
Take `OC1CCCCCCCCCCC1`: the compound was classed as inactive in assay [3], in [4], in [7] and in assay [5].
Turning to `OC1CCCC1`, the result in assay [2], in assay [3], in assay [4], in assay [7] and in assay [5] was inactive.
With `C=CC(=O)NC(C)(C)CS(=O)(=O)O`, the result in assay [2], in [3], in [4] and in assay [5] was inactive.
For `Cc1cc(C)c(C(=O)O)c(C)c1`, the compound was called inactive in assay [2], in [7] and in [5]. Moreover, the results for the AC50 in [3] and in [4] were 93 µM (active) and 94.2 µM (active), respectively.
`COC(=O)c1c(C)cc(O)c(C)c1O`: the half-maximal activity concentration (AC50) in [2] is 56.4 µM (active). The outcome in assay [3], in assay [4] and in assay [5] was inactive.
Consider `O=C(OCC1CCC2OC2C1)C1CCC2OC2C1` (centres undefined), for which the result in assay [3], in assay [4], in [6], in [7] and in [5] was inactive.
Turning to `O=S(=O)(O)c1ccccc1C=Cc1ccc(-c2ccc(C=Cc3ccccc3S(=O)(=O)O)cc2)cc1`, the compound was called inactive in assay [2], in assay [3], in assay [6] and in [5]. In [7], the AC50 is 66.8 µM (active).
Consider `CCCCCCCCCCOS(=O)(=O)O`, for which the outcome in assay [3], in assay [4], in [6] and in [5] was inactive.
Take `C=C[Si](C)(C)O[Si](C)(C)C=C`: the compound was called inactive in assay [3], in [4], in [6], in assay [7] and in [5].
Consider `C1CN(SSN2CCOCC2)CCO1`, for which the outcome in assay [3] and in assay [4] was inactive.
Regarding `Cc1cc(C)c(C)cc1C`, the compound was classed as inactive in [3], in [4], in [9], in [6], in [7] and in assay [5].
Consider `CCCCCc1ccc(Cl)cc1`, for which the result in assay [3], in assay [4], in assay [9], in assay [8], in assay [6] and in assay [7] was inactive. The call in [5] was inactive.
With `O=C1C(N(CO)C(=O)NCO)N(CO)C(=O)N1CO` (centres undefined), the outcome in assay [2], in [3], in assay [4] and in assay [5] was inactive.
On to `CCO[Si](C)(OCC)OCC`, for which the outcome in assay [2], in assay [3], in assay [4] and in assay [7] was inactive.

Source of the values: PubChem BioAssay (EPA / NIEHS).
